# High-throughput results: PubChem BioAssay, National Center for Advancing Translational Sciences (NCATS)
# p53 reactivation: qHTS assay for re-activators of p53 using a Luc reporter; Potency, µM (top dose mostly 92.2 µM), without a hit: at the top dose activity change, positive = activation, usual class: activators; 320,000 tested, 0.063% active; AID 504706, 2011; H1299 p53-A138V BP100-luciferase reporter, luminescence, 24 h; note: potency is the fitted concentration of half-maximal effect; % of control where 0% means no effect; nearly all actives have a fitted effect of over 45% in size
#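 H1299 (p53-null), stable ts p53-A138V + BP100-Luc; 1000 cells/well, Opti-MEM/10% FBS; cpd 4 pt, 1:5; 24 h, 37 deg C, 5% CO2; detection reagent 10 min RT; luminescence.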
# ClpP mod: qHTS Assay for Activators of ClpP; ATP-dependent Clp protease proteolytic subunit (Bacillus subtilis (strain 168)), P80244; purified B. subtilis ClpP, FRET peptide cleavage, 20 min; Potency, µM (doses to about 57.5 µM), without a hit: at the top dose activity change, negative = active; 340,000 tested, 1.9% active; active = well fitted falling curve with a large enough effect; inconclusive = small, poorly fitted or top-dose-only effect; inactive = no such curve, though single readings can be large or run the other way; note: potency is the fitted concentration of half-maximal effect; the source files actives as falling curves though it sought activators and does not explain the sign; nearly all actives have a fitted effect of over 65% in size
# Target sequence (P80244 whole entry, looked up): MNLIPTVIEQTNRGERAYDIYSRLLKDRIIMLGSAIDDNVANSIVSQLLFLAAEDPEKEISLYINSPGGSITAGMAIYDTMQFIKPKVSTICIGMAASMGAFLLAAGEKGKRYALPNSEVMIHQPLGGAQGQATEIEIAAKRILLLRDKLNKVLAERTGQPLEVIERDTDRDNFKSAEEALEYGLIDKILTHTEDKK
#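 ClpP 10 microg/mL final, pH 8 Tris/KCl buffer with BSA, glycerol, Tween-20; compound pinned in; FRET-FV substrate; RT 20 min; Ex320/Em430; ΔFRET vs ADEP 5.8 microM, DMSO, no enzyme.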
# Nrf2 inh: Nrf2 qHTS screen for inhibitors; 360,000 tested, 2.1% active; A549 ARE-Fluc reporter, luciferase luminescence, 18-24 h; AID 504444, 2011; Potency, µM (highest dose often 46 µM), for the others: at the highest dose activity change, negative = inhibition, actives largely listed as inhibitors; note: potency is the fitted concentration of half-maximal effect; % is set by controls: 0 for no effect and ±100 for the full control effect; nearly all actives have a fitted effect of over 60% in size
#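 Two sequential reads on A549 ARE_Fluc cells exposed to compound for 18-24 h: a CellTiter-Fluor fluorescence read for viability, then a luciferase luminescence read for Nrf2/ARE activity.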
# A549 tox: Nrf2 qHTS screen for inhibitors: counterscreen for cytotoxicity | A549 ARE-Fluc cells, CellTiter-Fluor viability, 18-24 h | Potency, µM (top dose mostly 46 µM), for the others: at the highest dose activity change, negative = cytotoxicity, hits mostly inhibitors | 390,000 tested, 0.16% active | AID 504648, 2011; note: potency is the fitted concentration of half-maximal effect; % is set by controls: 0 for no effect and ±100 for the full control effect
#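 A549 ARE-Fluc cells in 5% FBS OPTI-MEM, 5000 cells/well, rested 2 h then exposed to compounds in concentration-response for 18-24 h at 37 °C. Viability by CellTiter-Fluor fluorescence (Ex 405/Em 525) after 30 min; luciferase luminescence (BugLite, 15 min, RT) read afterwards.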
# miR-21 act: qHTS Assay for Modulators of miRNAs and/orActivators of miR-21. HeLa miR-21 FLuc reporter, luciferase, 48 h. Potency, µM (titrated, usually from 38.3 µM), for inactives: top-dose activity change, positive = activation, most hits filed as activators. 340,000 tested, under 10 active. AID 2288, 2010;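 note: % of control where 0% means no effect; miR-21 action dims this reporter so a rising signal means less miR-21 action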
#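 Using DMEM plus 10% FBS, HeLa miR-21-FLuc cells are incubated with test compounds (final up to about 40uM) for 48 hours; firefly luciferase signal is then imaged following reagent-mediated lysis.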
# Nrf2 activator: qHTS of Nrf2 Activators; AREc32 ARE-luciferase reporter (MCF7-derived line), luminescence, 24 h; Potency, µM (highest dose often 46.1 µM), inactives show at the top dose activation, most hits filed as activators; 410,000 tested, 0.31% active; AID 624171, 2012; note: potency is the fitted concentration of half-maximal effect; % of control where 0% means no effect; nearly all actives have a fitted effect of over 65% in size
#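 ARE activation measured as luciferase luminescence (Steady-Glo, 30 min RT) in AREc32_Fluc cells after 24 hr compound exposure at 37 deg C, 5% CO2; cells seeded overnight at 1000/well in OPTI-MEM, 5% FBS.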
# Active calls of the source: *; ? = inconclusive; . = not tested or not shown; [ ] = dose if it differs, or a comment. A selection: hits, their analogues and other compounds. The true share with any hit is near 3.7%. Unless noted, calls come from the whole dose curve; as a rule, active = well fitted curve in the direction sought with a large enough effect; inconclusive = small, poorly fitted or top-dose-only effect, or another doubt; inactive = no such curve, though single readings can be large; an effect the other way counts as inactive or inconclusive.
SMILES,p53 reactivation,ClpP mod,Nrf2 inh,A549 tox,miR-21 act,Nrf2 activator
CCCOc1cccc(C(=O)N(Cc2cc(OC)c(OC)c(OC)c2)C2CCS(=O)(=O)C2)c1 (stereo not given),.,0.4%,3.8%,-0.5%,2.2%,-0.1%
Cc1ccc(C(=O)c2oc3ccccc3c2NC(=O)COc2ccc(C(C)C)cc2)cc1,.,6.3%,3.4%,-4.7%,-1.0%,0.5%
Cc1[nH]nc2c1C(c1ccccc1)C1=C(CC(C)(C)CC1=O)N2 (stereo not given),2.3%,28.2µM*,-10.5%,0.2%,-4.8%,-0.8%
Cc1c(C(=O)NCc2ccc(F)cc2)oc2ccc(S(=O)(=O)N3CCCCC3)cc12,.,-5.5%,.,-0.9%,23.6%,0.9%
CC(=O)OCC(NC(=O)C(C)NC(=O)OC(C)(C)C)C1OC(n2cc(F)c(=O)[nH]c2=O)C(OC(C)=O)C1OC(C)=O (stereo not given),.,.,-3.2%,-1.1%,.,.
COc1ccc(/C=C/c2ccnc3ccccc23)cc1,.,-11.9%,.,.,.,.
CC(C)NC(=O)CN1C(=O)c2cccnc2Sc2ccccc21,.,0.2%,?,13.4%,-2.5%,0.9%
CCN(CC)CCCN(Cc1cc2cc3c(cc2[nH]c1=O)OCO3)C(=O)Nc1ccccc1OC,2.8%,31.6µM*,0.8%,-0.1%,-9.3%,2.6%
Cc1ccc(Cn2c(C(C)NC(=O)c3ccccc3)nc3ccccc32)cc1 (stereo not given),.,-0.3%,-18.7%,3.4%,0.5%,0.0%
CCCCC(=O)Nc1nc(-c2ccc(S(=O)(=O)N3CCOCC3)cc2)cs1,-16.4%,28.2µM*,?,-3.4%,21.6%,3.5%
CCOC(=O)[C@@H]1[C@H]2COc3cc(OC)ccc3[C@@H]2N2C(=O)N(c3ccc(C(F)(F)F)cc3)C(=O)[C@@]12C,.,-1.4%,4.8%,-5.3%,8.0%,1.0%
Cc1ccc(Cn2ccc(NC(=O)c3noc4c3CCc3ccccc3-4)n2)cc1,0.8%,123.8%,?,-2.2%,-0.2%,0.3%
CCCCN(CCCC)c1ccc(Cn2ccc3ccccc32)cc1,.,-3.6%,.,.,.,.
CCOC(=O)c1ccc(NC(=O)C(=O)NCC2CCCO2)cc1 (stereo not given),-2.9%,31.6µM*,?,11.1%,-19.4%,0.6%
Cc1csc(-c2coc3cc(O)cc(C)c3c2=O)n1,?,-2.8%,?,1.3%,0.9%,10µM*
CN(CC(=O)Nc1cccc(S(=O)(=O)N2CCCC2)c1)Cc1ccccc1,-8.2%,25.1µM*,-15.3%,-1.0%,.,-0.4%
CC(C)Cn1c(N)c(S(=O)(=O)c2cccs2)c2nc3ccccc3nc21,-4.3%,?,?,-16.4%,-3.8%,0.7%
Cc1sc(NC(=O)CN2CCCC2)nc1-c1ccc2c(c1)CCN2C(=O)c1cccc(F)c1,9.2%,.,23.1µM*,?,23.3%,6.7%
O=C(CSc1n[nH]c(=O)n1Cc1ccco1)Nc1ccccc1,-6.0%,-0.3%,7.5%,-2.2%,1.1%,-0.6%
CC(=O)NCC(=O)OCC(=O)c1ccc2ccccc2c1,0.0%,28.2µM*,15.9%,-2.0%,-4.4%,-0.7%
COC(=O)c1ccc(C2SCC(=O)N2Cc2ccccc2)cc1 (stereo not given),-0.9%,0.5%,1.5%,-4.3%,-4.7%,-0.4%
COc1ccc(/C=N/NC(=O)c2ccco2)cc1Cn1nc(C)cc1C,2.8%,-6.8%,-5.5%,1.2%,-14.8%,11.1%
COc1ccc(-c2cc(C(F)(F)F)nc(N3CCCCC3)n2)cc1OC,4.4%,35.5µM*,-0.5%,-0.8%,-3.6%,-0.5%
COc1ccc(-c2nc(C)c(CCNC(=O)c3cccc(C)c3)s2)cc1OC,.,3.4%,.,-16.0%,-52.2%,4.6%
C=Cc1ccc(Cn2c(=O)cc(C)c3c(C)nn(C)c32)cc1,.,-6.5%,?,-1.1%,-9.4%,3.8%
SMILES,p53 reactivation,ClpP mod,Nrf2 inh,A549 tox,miR-21 act,Nrf2 activator
O=S(=O)(c1ccc2c(c1)OCCO2)N1CCN(S(=O)(=O)c2ccc3nc(Cl)c(Cl)nc3c2)CC1,.,.,-16.1%,-5.4%,.,.
O=C(Cc1ccccc1)Nc1cccc(-c2nnc(-c3ccco3)o2)c1,2.4%,25.1µM*,?,-9.6%,4.8%,4.7%
CCOC(=O)c1ccc(NC(=O)N2CC3CCCN3c3ccccc32)cc1 (stereo not given),.,-11.0%,?,13.5%,-3.2%,3.5%
CN1C(=O)NC(c2ccccc2)C2=C1CN(c1cccc(C(F)(F)F)c1)C2=O (stereo not given),-6.9%,39.8µM*,-22.6%,4.3%,-3.6%,3.6%
CCCCN(C)CCNC(=O)c1cc2c(-c3ccccc3F)nn(C)c2s1,-5.9%,25.1µM*,15.1%,-8.6%,3.6%,10.7%
O=C(NCc1ccccc1Br)c1ccc2c(c1)nc1n2CCOC1,.,1.7%,.,-1.1%,-13.7%,-0.7%
CCN(CC)S(=O)(=O)c1cccc(NC(=O)C2SC(=Nc3ccc(C)cc3C)C(C(=O)NC(C)COC)=C2N)c1 (stereo not given),17.4%,-6.1%,20.6µM*,?,13.3%,1.7%
COC(=O)c1ccc2ccn(CC(=O)NC3CCCCC3)c2c1,-4.0%,8.91µM*,7.6%,-8.0%,2.7%,-0.5%
COc1cc2nc(NC(=O)c3ccc(F)cc3Cl)sc(=O)c2cc1OC,1.2%,-4.0%,6.51µM*,2.2%,-0.7%,0.3%
Cc1cccc(S(=O)(=O)c2c(N)n(/N=C/c3cccnc3)c3nc4ccccc4nc23)c1,26.1%,0.2%,-17.1%,-4.1%,0.8%,2.3%
O=C(COc1cccc(NC(=O)c2ccccc2)c1)c1ccccc1,6.4%,-2.5%,20.6µM*,-14.7%,-6.6%,0.1%
COc1cc(OC)c(C(=O)O/N=C(\N)c2ccc(C)cc2)cc1OC,17.2%,.,?,-3.8%,-20.9%,4.0%
O=[N+]([O-])c1ccc(NC(=S)N2CCN(c3ccc(F)cc3)CC2)cc1,0.2%,17.8µM*,-15.8%,3.3%,0.2%,4.4%
Cc1ccc(S(=O)(=O)N2Cc3ccccc3CC2C(=O)N(C)C)cc1 (stereo not given),.,1.8%,.,.,.,-2.4%
COc1ccc(CC(=O)Nc2cccc(-c3ccc4nncn4n3)c2)cc1OC,-2.0%,.,20.6µM*,?,26.8%,3.5%
COc1ccc(OC)c(CCNC(=O)c2cc3c(-c4ccccc4F)nn(C)c3s2)c1,.,?,20.6µM*,-1.7%,?,-0.3%
